Consider 37 molecules from PubChem BioAssay.

The structures appear in SMILES notation. A number with no mark means an inactive call. Activity calls are given as the source filed them.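 Rule for the calls, unless noted: active = mean inhibition above 46.5%, the solvent-only control mean plus 3 SD; inactive = the rest.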

Assay [1] deals with transactivating tegument protein VP16 (Human herpesvirus 1). In words: compounds suppressing VP16-driven luciferase signal – cell-based, luminescence, single concentration, counter-screen for SRC2 inhibitor project (AID 652007; in the data active = inhibition above about 36%). The note with it: cell-based VP16 transactivation luciferase reporter, at 8.9 µM, stronger effect = higher value. For orientation: Counterscreens check selectivity or assay interference.

Assay [2] deals with Nuclear receptor coactivator 2 (Homo sapiens) (UniProt Q15596). Description: inhibition of GAL4-SRC2 driven luciferase expression – cell-based, luminescence, HEK293, triplicate, confirmation (AID 652008).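 Note: 0% = DMSO-treated cells and 100% = Gossypol at 36 µM.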 The note with it: HEK293 GAL4-SRC2 luciferase reporter, at 8.9 µM, stronger effect = higher value. A general note: In a reporter assay the amount or activity of a reporter protein is the signal.
Chain of Nuclear receptor coactivator 2 (Homo sapiens) (Q15596 whole entry, looked up, the tested form may be a part): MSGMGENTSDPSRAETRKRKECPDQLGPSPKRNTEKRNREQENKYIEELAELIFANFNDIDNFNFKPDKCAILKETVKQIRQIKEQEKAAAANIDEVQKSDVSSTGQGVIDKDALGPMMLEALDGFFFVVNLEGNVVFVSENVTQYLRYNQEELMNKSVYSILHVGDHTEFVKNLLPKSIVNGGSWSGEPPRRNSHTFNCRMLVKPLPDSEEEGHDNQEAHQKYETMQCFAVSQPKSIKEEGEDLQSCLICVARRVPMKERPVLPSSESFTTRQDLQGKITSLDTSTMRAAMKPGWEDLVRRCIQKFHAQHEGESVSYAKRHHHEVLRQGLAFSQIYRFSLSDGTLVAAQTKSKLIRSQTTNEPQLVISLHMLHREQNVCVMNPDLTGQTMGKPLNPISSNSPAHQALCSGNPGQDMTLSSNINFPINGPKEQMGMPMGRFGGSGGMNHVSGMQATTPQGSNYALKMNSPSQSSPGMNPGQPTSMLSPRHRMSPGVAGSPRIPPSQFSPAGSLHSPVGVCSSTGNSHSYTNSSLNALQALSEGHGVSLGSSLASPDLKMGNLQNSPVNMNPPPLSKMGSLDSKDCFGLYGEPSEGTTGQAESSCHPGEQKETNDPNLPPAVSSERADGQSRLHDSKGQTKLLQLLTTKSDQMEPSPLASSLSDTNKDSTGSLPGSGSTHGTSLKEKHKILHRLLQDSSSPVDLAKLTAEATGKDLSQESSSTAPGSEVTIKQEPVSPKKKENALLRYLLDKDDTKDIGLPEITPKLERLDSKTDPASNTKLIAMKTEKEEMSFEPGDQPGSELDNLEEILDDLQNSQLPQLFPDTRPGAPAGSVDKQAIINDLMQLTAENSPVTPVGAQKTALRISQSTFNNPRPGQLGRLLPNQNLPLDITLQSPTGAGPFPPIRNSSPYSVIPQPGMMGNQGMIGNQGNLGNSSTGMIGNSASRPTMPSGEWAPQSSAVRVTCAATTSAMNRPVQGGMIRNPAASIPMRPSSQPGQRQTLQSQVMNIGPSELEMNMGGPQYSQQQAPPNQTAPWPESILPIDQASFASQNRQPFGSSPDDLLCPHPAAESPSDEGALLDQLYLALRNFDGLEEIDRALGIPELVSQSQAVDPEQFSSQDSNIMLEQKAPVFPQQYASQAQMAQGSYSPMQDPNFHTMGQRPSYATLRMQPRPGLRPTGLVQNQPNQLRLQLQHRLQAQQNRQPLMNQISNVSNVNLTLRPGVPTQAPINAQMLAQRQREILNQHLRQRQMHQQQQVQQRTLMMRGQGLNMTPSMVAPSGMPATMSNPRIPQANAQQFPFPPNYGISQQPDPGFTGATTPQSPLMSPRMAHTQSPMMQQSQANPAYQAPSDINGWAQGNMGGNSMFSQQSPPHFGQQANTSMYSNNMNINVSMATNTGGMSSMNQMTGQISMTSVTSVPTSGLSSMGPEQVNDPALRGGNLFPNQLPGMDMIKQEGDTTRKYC

Consider `CCc1cc(CNC(=O)c2ccc3nc(Cc4ccc(OC)c(OC)c4)oc3c2)on1`, for which the inhibition was 9.61% in assay [1] and 26.6% in assay [2].
As for `O=C(O)COc1ccc(-c2nccc(-c3ccccn3)n2)cc1`, the inhibition in assay [1] is 20.4%; in assay [2], 79.1% (active).
In the case of `CCC(C)(C)c1ccc(Oc2ccc(NC(=O)COC(=O)C3=COCCO3)cc2)cc1`, the inhibition is 33.8% in assay [1] and 46.5% in assay [2].
Regarding `CCCC(=O)NC(c1ccccc1)c1ccc2cccnc2c1O` (centres undefined), the results for the inhibition in assay [1] and in assay [2] were -0.88% and 33.3%, respectively.
Turning to `O=C(Nc1ccc(F)cc1)c1nc(S(=O)(=O)Cc2ccccc2)ncc1Cl`, the inhibition was 36.6% (active) in assay [1] and 37.9% in assay [2].
In the case of `O=C(Nc1ccncc1)c1c(Cl)cccc1Cl`, the inhibition in assay [1] is -4.71%; in assay [2] it was 12.5%.
The like results for `COc1ccc(NC(=O)NCc2ccccc2F)cc1OC` were, in that order, -0.66% and -17.2%.
For `CC(C)(C)c1ccc(SCCc2ccncc2)cc1`, the inhibition in assay [1] was -28.2%; in assay [2], -4.99%.
As for `O=C(O)c1ccc(Nc2nc3c(s2)CCCC3)cc1`, the inhibition in assay [1] was -31%; in assay [2], 10.9%.
As for `Cc1c(NC(=O)COC(=O)C23CC4CC(CC(O)(C4)C2)C3)c(=O)n(-c2ccccc2)n1C`, the inhibition in assay [1] was 2.86%; in assay [2], 3.79%.
Turning to `CCOC(=O)Cc1ccc(NC(=O)c2ccc(C(C)(C)C)cc2)cc1`, the inhibition in assay [1] was -47.1%; in assay [2], 63.9% (active).
Take `N/C(=N\OC(=O)c1ccc2ccccc2c1)c1ccccn1`: the inhibition in assay [1] is -38.3%; in assay [2], -34.3%.
In the case of `C=CCn1nc(C(=O)N2CCOCC2)cc1-c1sc(NC(=O)c2ccccc2)nc1C`, the inhibition in assay [1] was -15.6%; in assay [2], 24.6%.
In the same order, the values of `O=C(N/N=C/c1ccc([N+](=O)[O-])s1)c1ccccc1` are 34.9% and 24.6%.
The like results for `O=C(CSc1nc(N2CCOCC2)nc(N2CCOCC2)n1)Nc1ccccc1F` were, in that order, 1.31% and 14.8%.
The like results for `COc1ccc(-c2cn3cccnc3n2)cc1NC(=O)C(C)Oc1ccccc1` (centres undefined) were, in that order, -18.1% and -20.2%.
Consider `CC(C)CC(NC(=O)c1ccco1)C(=O)Nc1ccc2c(c1)OCCO2` (centres undefined), for which the values for the inhibition in assay [1] and in assay [2] were 10.6% and 7.27%, respectively.
In the same order, the values of `Cc1nc(SCc2ccc(C(=O)O)cc2)nc2c1CCCC2` are 10.8% and 23.6%.
On to `O=S(=O)(c1cccc2cnccc12)N1CCNCC1`, for which the inhibition in assay [1] was 5.01%; in assay [2], 48.1% (active).
In the same order, the values of `CCN1CCCc2cc(CN(CCN3CCOCC3)C(=S)Nc3ccccc3OC)ccc21` are -14.1% and -10.6%.
As to `CC(OC(=O)C1CCCCC1)C(=O)Nc1cccc([N+](=O)[O-])c1` (centres undefined), the inhibition in assay [1] is -0.78%; in assay [2], 9.77%.
As for `NC(=O)CC(NC(=O)c1ccc(Br)cc1)c1ccc(N2CCCCCC2)c([N+](=O)[O-])c1` (centres undefined), the inhibition was 9.13% in assay [1] and 23.3% in assay [2].
The like results for `Cc1ccc(Nc2nc(N)nc(CN3CCN(Cc4ccc5c(c4)OCO5)CC3)n2)cc1` were, in that order, -10.2% and -18.2%.
The like results for `CCn1cc(S(=O)(=O)Nc2ccc3c(c2)OCCO3)cn1` were, in that order, -3.8% and 48.4% (active).
In the same order, the values of `Cc1ccc(C(=O)Nc2ncc([N+](=O)[O-])s2)cc1` are -7.15% and 57.7% (active).
Consider `O=C(c1ccccc1)C(CN1CCCCC1)c1ccccc1` (centres undefined), for which the inhibition in assay [1] was 29.1%; in assay [2], 63.6% (active).
The like results for `CC(C)N(Cc1ccccc1)C(=S)NCc1ccccc1` were, in that order, -3.69% and -6.45%.
With `O=C(Nc1nnc(SCc2ccc(F)cc2)s1)c1cccnc1Cl`, the inhibition in assay [1] is -9.69%; in assay [2] it was -19.9%.
In the same order, the values of `O=C(O)CCSc1nc2ccccc2s1` are 40.8% (active) and 58.5% (active).
The like results for `C[C@@H]1C[C@H]2O[C@@H]2/C=C\C=C\C(=O)Cc2cc(O)cc(O)c2C(=O)O1` were, in that order, 34.7% and 15.2%.
For the molecule `COc1ccc(OC)c(-n2nnnc2SCC(=O)Nc2cc(C)ccc2OC)c1`, the inhibition is -22.1% in assay [1] and 2.63% in assay [2].
In the same order, the values of `CC1CCCc2sc3ncn(N)c(=N)c3c21` (centres undefined) are -0.69% and 1.19%.
Take `Cc1ccc(N(C(=O)c2ccc3c(c2)OCO3)C2C=CS(=O)(=O)C2)cc1C` (centres undefined): the results for the inhibition in assay [1] and in assay [2] were 0.8% and -17.6%, respectively.
As for `CC(=NCc1ccco1)c1c(C)[nH]n(-c2nc3ccccc3s2)c1=O`, the figures for the inhibition in assay [1] and in assay [2] were -24% and 14.3%, respectively.
In the same order, the values of `O=S(=O)(Nc1cc(Sc2cccc3cccnc23)c(O)c2ccccc12)c1ccccc1` are 97.2% (active) and 98.7% (active).
In the same order, the values of `Cc1c(CCC(=O)N2CCC[C@H]2C(=O)O)c(=O)oc2c(C)c3oc4c(c3cc12)CCCC4` are 39% (active) and 37.5%.
The like results for `NC(Cc1ccc(Cl)cc1)c1csc(NC(=O)NCC2CCCCC2)n1` (centres undefined) were, in that order, -2.01% and 3.16%.

What is called inhibition is the change of the read-out against control, counted positive when it falls.
